Measurements from the supplement of paper PMC11732987, “Enantioselective OTUD7B fragment discovery through chemoproteomics screening and high-throughput optimisation” (Communications Chemistry, 2025).

How the values were obtained:
Assay in all cases: log2 ratio of Biotin-Ahx-Ub-VS probe labelling (fragment/DMSO); higher = less target engagement (more negative = stronger competition), active = hit call of the paper (q ≤ 0.05, log2 ratio ≤ -1)
Conditions in all cases: compound concentration: 200 uM; treatment time: 3 h
OTUD6B = target: T1, OTUD6B (UniProt Q8N6M0)
T1 sequence (whole entry): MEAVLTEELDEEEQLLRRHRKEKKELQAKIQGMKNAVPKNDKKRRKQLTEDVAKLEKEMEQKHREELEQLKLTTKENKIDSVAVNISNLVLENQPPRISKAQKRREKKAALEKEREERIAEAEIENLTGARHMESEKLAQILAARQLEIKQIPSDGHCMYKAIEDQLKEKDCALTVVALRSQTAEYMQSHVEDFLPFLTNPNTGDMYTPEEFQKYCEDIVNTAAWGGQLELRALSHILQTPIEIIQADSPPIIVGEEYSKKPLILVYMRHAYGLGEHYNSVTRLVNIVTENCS
In short: (§1)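 HEK293T lysate (495 µg per sample, in Tris/CHAPS/IGEPAL buffer with protease inhibitors) was treated in triplicate with fragment at 200 µM or with DMSO for 3 h. It was then treated with Biotin-Ahx-Ub-VS (0.5 µM final) for 1 h. Labelled DUBs were NeutrAvidin-enriched, digested with LysC and trypsin, and run by diaPASEF LC-MS/MS. Spectronaut label-free quantities were global-median-normalised. Values are average log2 ratios fragment/DMSO by unpaired t-test, using proteins with ≥2 unique peptides.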

OTUD7B = target: T2, OTUD7B (UniProt Q6GQQ9)
T2 sequence (whole entry): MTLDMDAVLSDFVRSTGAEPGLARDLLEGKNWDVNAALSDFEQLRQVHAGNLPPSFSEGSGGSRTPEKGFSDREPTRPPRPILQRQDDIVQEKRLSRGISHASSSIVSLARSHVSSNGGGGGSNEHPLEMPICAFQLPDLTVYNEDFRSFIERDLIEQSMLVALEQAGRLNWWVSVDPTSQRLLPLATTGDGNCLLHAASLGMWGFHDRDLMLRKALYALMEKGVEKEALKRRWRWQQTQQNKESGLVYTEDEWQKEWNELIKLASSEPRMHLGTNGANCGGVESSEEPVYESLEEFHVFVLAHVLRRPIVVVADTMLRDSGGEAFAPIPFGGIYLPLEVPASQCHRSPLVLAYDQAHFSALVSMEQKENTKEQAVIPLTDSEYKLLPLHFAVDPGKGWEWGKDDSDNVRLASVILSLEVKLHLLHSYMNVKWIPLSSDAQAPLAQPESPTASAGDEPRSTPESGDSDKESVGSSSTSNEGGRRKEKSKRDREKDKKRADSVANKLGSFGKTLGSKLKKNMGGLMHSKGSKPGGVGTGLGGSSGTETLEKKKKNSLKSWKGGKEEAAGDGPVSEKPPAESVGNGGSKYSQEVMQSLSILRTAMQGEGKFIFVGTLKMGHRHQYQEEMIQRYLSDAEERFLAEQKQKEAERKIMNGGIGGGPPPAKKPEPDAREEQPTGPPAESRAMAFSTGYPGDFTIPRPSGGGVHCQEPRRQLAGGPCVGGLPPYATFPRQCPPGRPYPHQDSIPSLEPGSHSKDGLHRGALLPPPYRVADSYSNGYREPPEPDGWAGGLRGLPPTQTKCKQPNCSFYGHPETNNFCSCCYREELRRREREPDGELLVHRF
In short: as §1

PRPF8 = PRPF8 (UniProt Q6P2Q9)
In short: as §1

PSMD7 = target: T3, PSMD7 (UniProt P51665)
T3 sequence (whole entry): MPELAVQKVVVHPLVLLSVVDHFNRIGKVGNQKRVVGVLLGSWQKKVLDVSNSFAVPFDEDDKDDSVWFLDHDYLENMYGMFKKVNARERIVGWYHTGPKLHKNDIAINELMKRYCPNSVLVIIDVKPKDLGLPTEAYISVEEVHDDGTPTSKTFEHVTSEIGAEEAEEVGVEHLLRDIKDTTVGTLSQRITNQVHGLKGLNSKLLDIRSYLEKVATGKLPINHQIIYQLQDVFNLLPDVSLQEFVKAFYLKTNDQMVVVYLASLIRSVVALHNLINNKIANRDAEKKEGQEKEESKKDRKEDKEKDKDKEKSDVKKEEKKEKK
In short: as §1

UCHL1 = UCHL1 (UniProt P09936)
UCHL1, sequence (P09936 whole entry, looked up): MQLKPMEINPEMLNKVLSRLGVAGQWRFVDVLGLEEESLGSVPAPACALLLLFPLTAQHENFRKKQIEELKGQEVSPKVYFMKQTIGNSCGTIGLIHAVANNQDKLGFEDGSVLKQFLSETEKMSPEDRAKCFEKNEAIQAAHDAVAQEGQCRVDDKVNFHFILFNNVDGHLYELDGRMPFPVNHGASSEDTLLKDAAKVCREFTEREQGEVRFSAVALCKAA
In short: as §1

UCHL3 = target: T4, UCHL3 (UniProt P15374)
T4 sequence (whole entry): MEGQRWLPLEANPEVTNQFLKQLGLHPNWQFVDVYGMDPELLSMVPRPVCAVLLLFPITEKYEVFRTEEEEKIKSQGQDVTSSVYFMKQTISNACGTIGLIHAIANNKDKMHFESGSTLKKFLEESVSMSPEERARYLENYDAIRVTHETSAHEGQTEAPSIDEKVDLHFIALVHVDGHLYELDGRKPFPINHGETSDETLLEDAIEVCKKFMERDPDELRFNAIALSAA
In short: as §1

UCHL5 = target: T5, UCHL5 (UniProt Q9Y5K5)
T5 sequence (whole entry): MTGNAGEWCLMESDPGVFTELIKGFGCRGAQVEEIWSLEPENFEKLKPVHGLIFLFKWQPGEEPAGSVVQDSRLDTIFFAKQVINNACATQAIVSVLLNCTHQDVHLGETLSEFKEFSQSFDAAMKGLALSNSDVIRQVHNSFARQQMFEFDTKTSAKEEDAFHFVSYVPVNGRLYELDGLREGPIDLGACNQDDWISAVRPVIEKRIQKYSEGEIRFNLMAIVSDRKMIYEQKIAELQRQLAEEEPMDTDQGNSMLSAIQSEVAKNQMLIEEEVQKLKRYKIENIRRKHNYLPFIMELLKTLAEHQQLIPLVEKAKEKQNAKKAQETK
In short: as §1

USP10 = USP10 (UniProt Q14694)
USP10, sequence (Q14694 whole entry): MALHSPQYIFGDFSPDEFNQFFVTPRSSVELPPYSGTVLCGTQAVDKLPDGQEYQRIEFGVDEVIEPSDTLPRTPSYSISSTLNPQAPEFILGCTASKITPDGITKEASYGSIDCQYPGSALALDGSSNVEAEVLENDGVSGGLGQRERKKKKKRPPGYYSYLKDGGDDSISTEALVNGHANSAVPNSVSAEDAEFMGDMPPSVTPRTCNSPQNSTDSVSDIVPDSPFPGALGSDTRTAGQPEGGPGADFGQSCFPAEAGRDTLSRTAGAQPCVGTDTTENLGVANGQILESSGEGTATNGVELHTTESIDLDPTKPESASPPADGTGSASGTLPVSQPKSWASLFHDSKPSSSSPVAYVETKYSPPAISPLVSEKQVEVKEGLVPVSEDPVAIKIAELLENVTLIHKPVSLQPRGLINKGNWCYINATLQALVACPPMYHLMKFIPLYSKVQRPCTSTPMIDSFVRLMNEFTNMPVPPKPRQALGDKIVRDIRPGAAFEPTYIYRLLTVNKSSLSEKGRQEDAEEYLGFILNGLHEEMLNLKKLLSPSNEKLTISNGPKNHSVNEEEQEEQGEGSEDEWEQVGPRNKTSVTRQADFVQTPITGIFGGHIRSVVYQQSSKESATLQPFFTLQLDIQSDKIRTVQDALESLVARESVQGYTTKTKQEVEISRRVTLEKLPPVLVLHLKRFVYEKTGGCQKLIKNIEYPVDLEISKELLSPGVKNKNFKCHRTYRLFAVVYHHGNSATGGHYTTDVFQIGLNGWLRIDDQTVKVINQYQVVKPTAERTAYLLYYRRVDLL
In short: as §1

USP15 = target: T6, USP15 (UniProt Q9Y4E8)
T6 sequence (whole entry): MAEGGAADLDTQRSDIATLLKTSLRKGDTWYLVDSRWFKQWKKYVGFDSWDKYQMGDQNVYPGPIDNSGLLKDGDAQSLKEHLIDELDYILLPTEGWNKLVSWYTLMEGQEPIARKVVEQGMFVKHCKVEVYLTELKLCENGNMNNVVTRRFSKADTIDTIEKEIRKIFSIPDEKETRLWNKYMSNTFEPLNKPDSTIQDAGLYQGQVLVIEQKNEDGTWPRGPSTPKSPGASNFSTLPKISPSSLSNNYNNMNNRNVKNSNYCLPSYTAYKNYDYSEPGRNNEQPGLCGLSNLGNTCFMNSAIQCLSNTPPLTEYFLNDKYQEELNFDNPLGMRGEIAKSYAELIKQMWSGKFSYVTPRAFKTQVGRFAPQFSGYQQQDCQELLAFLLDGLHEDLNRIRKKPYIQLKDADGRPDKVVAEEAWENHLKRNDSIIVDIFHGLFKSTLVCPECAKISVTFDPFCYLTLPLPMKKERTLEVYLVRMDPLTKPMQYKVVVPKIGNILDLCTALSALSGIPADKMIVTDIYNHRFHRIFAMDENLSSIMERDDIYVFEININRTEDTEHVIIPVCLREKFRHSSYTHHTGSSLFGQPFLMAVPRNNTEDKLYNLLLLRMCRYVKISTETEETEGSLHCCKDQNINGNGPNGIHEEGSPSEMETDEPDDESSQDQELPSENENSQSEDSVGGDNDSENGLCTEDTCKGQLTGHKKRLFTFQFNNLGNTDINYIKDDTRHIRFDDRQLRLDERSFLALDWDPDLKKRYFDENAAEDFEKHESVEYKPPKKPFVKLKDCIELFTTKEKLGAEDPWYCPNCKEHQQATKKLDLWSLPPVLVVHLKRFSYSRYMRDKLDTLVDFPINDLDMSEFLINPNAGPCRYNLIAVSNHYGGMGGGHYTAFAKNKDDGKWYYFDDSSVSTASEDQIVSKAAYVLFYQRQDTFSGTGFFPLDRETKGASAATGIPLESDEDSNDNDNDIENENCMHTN
In short: as §1

USP16 = USP16 (UniProt Q9Y5T5)
USP16, sequence (Q9Y5T5 whole entry, looked up): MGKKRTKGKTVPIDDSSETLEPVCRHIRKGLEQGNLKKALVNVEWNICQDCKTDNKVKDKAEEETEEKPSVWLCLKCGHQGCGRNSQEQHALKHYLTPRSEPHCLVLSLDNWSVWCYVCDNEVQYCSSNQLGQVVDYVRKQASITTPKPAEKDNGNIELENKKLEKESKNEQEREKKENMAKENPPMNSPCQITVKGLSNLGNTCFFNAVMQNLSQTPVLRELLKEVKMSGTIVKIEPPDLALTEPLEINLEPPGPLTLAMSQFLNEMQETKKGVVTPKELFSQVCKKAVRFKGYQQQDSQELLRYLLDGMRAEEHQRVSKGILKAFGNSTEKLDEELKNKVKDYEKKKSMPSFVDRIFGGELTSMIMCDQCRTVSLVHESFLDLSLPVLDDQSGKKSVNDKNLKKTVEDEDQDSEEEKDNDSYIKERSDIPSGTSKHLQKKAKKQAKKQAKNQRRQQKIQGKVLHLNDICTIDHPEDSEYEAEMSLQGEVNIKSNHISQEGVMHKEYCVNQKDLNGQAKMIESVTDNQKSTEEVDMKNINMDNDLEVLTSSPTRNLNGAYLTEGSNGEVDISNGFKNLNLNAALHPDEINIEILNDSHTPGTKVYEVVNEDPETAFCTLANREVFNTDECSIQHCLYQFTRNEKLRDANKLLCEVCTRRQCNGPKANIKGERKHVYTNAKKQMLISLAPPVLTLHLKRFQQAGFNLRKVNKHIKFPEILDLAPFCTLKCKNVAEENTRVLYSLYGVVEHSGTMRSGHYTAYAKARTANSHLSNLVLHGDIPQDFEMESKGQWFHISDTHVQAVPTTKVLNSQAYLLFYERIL
In short: as §1

Measured: log2 ratio of Biotin-Ahx-Ub-VS probe labelling

Cn1cc(CN(Cc2ccc(Cl)cc2)C(=O)CCl)cn1
inactive: OTUD6B -0.0472 | OTUD7B -0.238 | PRPF8 0.208 | PSMD7 0.0391 | UCHL1 -0.602 | UCHL3 0.113 | UCHL5 -0.221 | USP10 -0.0261 | USP15 -0.272
active: USP16 -1.17
